TGFb inhibitor: TGF-b pathway inhibition; HepG2 CAGA-GFP TGF-b/SMAD3 reporter, GFP fluorescence, 18 h; TGF-beta stimulated, 500 pg/mL final; Potency, µM (highest dose often 46.1 µM), without a hit: at the highest dose activity, negative = inhibition, usual class: inhibitors; actives 1.2% (n = 410,000); further: potency means the concentration at half of the fitted maximal effect; on the % scale 0 is the no-effect control and ±100 the full control effect; nearly all actives have a fitted effect of over 65% in size
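Per well, imaged GFP fluorescence of HEPG2 CAGA-GFP cells gives the signal; cells get compound, then TGF-beta (500 pg/mL final), 18 h at 37 degrees C; %Activity versus -TGF-beta and +DMSO controls.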
TDP1 cell CPT: DT40-hTDP1 cell growth loss with CPT; chicken DT40 Tdp1-/-;hTDP1 cells + 20 nM CPT, ATP luminescence, 48 h; Potency, µM (titrated, usually from 46.2 µM), for inactives: at the top dose activity change, negative = growth inhibition, most hits filed as inhibitors; actives 12% (n = 420,000); further: potency means the concentration at half of the fitted maximal effect; on the % scale 0 is the no-effect control and ±100 the full control effect; nearly all actives have a fitted effect of over 55% in size
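Cell growth measured by CellTiter-Glo luminescence after a minimum 48 h, 37 C compound exposure with 20 nM CPT in Tdp1-knockout DT40 cells stably expressing hTDP1, seeded 400/well; qHTS titration format.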
HepG2 tox: counter-screen for TGF-b inhibitors: cytotoxicity in HepG2 cells | HepG2 CAGA-GFP viability, ATP luminescence, 18 h | Potency, µM (titrated, usually from 46.1 µM), for inactives: at the top dose activity change, negative = cytotoxicity, actives largely listed as cytotoxic | actives 0.76% (n = 410,000); further: potency means the concentration at half of the fitted maximal effect
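HepG2 CAGA-GFP cells (1000/well, DMEM with 1% FBS) received compound, then TGF-beta at 500 pg/mL final, and were incubated 18 hours at 37 degrees C. Viability was read by CellTiter-Glo luminescence. Media-only wells were set as complete cell-killing and DMSO as no toxicity.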
IL1B secr inh: inflammasome signaling inhibition, IL-1 beta readout | actives 4.7% (n = 360,000) | activity change, % at 57.5 µM | THP-1 LPS/ATP IL-1B secretion, AlphaLISA, 16 h; stronger effect = lower value; in the data active means activity change below about -50%; inconclusive means mostly about -30% to -49%; further: on the % scale 0 is the no-effect control and ±100 the full control effect
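THP-1 cells pretreated 1 hr with compounds (up to 57.5 uM final), then stimulated with LPS (250 ng/mL final) plus ATP (1.25 mM final); secreted IL-1B measured by AlphaLISA after 16 hr, decreased signal indicating inhibition.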
DT40 TDP1 no CPT: qHTS for Inhibitors of human tyrosyl-DNA phosphodiesterase 1 (TDP1): qHTS in cells in absence of CPT | DT40 Tdp1-/- hTDP1 cells, no CPT, ATP luminescence, 48 h | Potency, µM (doses to about 46.2 µM), for inactives: at the highest dose activity change, negative = growth inhibition, most hits filed as inhibitors | actives 15% (n = 420,000); further: potency means the concentration at half of the fitted maximal effect; on the % scale 0 is the no-effect control and ±100 the full control effect; nearly all actives have a fitted effect of over 55% in size
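Stably hTDP1-transfected Tdp1-null chicken DT40 cells were treated with library compounds minus camptothecin and grown for at least 48 hr at 37 °C, after which cellular ATP was quantified by luminescence.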
TDP1 block: inhibitors of human tyrosyl-DNA phosphodiesterase TDP1; Potency, µM (titrated, usually from 130 µM), for the others: top-dose activity change, negative = inhibition, actives largely listed as inhibitors; Q9NUW8; recombinant TDP1, AlphaScreen DNA substrate cleavage; actives 0.28% (n = 350,000); further: potency means the concentration at half of the fitted maximal effect; on the % scale 0 is the no-effect control and ±100 the full control effect; nearly all actives have a fitted effect of over 40% in size
Target sequence (Q9NUW8 whole entry, looked up): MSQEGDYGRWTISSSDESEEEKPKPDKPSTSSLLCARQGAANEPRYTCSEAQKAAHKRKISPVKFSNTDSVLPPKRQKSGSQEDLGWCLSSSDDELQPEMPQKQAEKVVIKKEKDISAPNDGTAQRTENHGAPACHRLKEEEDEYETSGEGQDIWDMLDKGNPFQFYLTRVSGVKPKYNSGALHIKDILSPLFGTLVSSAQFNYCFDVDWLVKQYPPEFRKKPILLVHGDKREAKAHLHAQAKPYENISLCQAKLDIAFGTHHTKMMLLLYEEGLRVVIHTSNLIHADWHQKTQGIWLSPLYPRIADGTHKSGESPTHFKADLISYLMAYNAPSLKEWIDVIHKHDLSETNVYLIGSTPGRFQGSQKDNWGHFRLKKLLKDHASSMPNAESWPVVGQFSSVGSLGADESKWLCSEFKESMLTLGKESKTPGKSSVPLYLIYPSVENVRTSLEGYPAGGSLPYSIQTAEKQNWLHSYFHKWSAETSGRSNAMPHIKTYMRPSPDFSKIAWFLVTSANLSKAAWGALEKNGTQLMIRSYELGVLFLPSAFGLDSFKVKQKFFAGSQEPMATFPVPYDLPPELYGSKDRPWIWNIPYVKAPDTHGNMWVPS
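E. coli-derived human Tdp1, 1 nM final. Cpd preinc 15 min RT; substrate 15 nM final, 5 min RT; AS bead mix 10 ug/ml final, 10 min RT. Signal loss = tyrosine-FITC cleavage. No-enzyme wells = max signal.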
* hit, by the source's call; ? = inconclusive; nt = not tested or not shown. Rows were chosen to be rich in hits. Some 19% of all compounds tested hit in one or more screens of this group. Unless noted, the call rests on the fitted dose curve; in most records, active means well fitted curve in the direction sought with a large enough effect; inconclusive means small, poorly fitted or top-dose-only effect, or another doubt; inactive means no such curve, though single readings can be large; an effect the other way counts as inactive or inconclusive.

SMILES	TGFb inhibitor	TDP1 cell CPT	HepG2 tox	IL1B secr inh	DT40 TDP1 no CPT	TDP1 block
CCN1C(=O)C2C(c3ccc(O)c(OC)c3)NC(C)(C(=O)OC)C2C1=O (centres undefined)	5.7%	1.8%	-4.9%	33.4	-15.3%	2.0%
C[C@H](O)[C@@H]1CN2CCc3c([nH]c4ccc(-c5ccc6c(c5)OCO6)cc34)[C@@H]2C[C@@H]1N(C)C(=O)Nc1ccc(F)cc1	?	2.91µM*	12.6µM*	-10.5	5.17µM*	nt
CCCCC1(C(=O)OC)NC(c2ccc(O)cc2)C2C(=O)N(c3ccccc3)C(=O)C21 (centres undefined)	-14.3%	3.3%	-21.3%	0.2	-7.3%	nt
Cc1ccc(NC(=O)Nc2ccc(Cl)cc2)c(Br)c1	-19.9%	?	10.6%	-21.1	23.1µM*	1.2%
CCNC(=O)c1cc2c(c(-c3cccc(-c4cncnc4)c3)n1)[C@@H](CCO)N(C(C)=O)C2	nt	-12.4%	nt	29.3	-5.3%	nt
O=C(Nc1ccc(Cl)cc1)c1nc[nH]c1C(=O)NCCCNC(=O)c1[nH]cnc1C(=O)Nc1ccc(Cl)cc1	nt	nt	nt	nt	nt	-6.3%
Cc1cccc(N2CCN(CC(O)COc3ccccc3)CC2)c1 (centres undefined)	?	-5.0%	-19.6%	-15.0	8.1%	nt
COc1ccc(-c2cccc(-c3nc4ccc(Cl)cn4c3NC3CCCCC3)c2)cc1	17.0%	18.4µM*	-5.4%	-13.1	20.6µM*	2.8%
CN1C/C(=C/c2ccccc2[N+](=O)[O-])C(=O)/C(=C\c2ccccc2[N+](=O)[O-])C1	3.16µM*	0.517µM*	-31.7%	-97.9*	0.92µM*	nt
O=C1CC(N2CCN(c3ccc(O)cc3)CC2)C(=O)N1Cc1cccs1 (centres undefined)	3.3%	-12.7%	-5.5%	12.7	?	2.3%
CCN(CC)CCNC(=O)c1ccc(-c2nc(CS(=O)(=O)c3ccc(C)cc3)c(C)o2)cc1	-10.4%	-10.3%	3.7%	nt	-18.7%	5.6%
CN(C)c1ccc(NC(=O)Nc2ccc3c(c2)c(=O)n(C)n3Cc2ccc(Cl)cc2)cc1	2.1%	?	-11.3%	?	?	nt
CCOC(=O)N1CCN(C(=O)c2ccc3c(c2)NC(=O)/C(=C\c2cccc(C)c2)S3)CC1	-17.3%	?	-8.9%	-25.2	13µM*	1.5%
COc1ccccc1-c1c(-c2ccc(O)cc2O)n[nH]c1C(F)(F)F	?	5.8µM*	-24.7%	36.1	2.31µM*	8.2%
COc1cc(NC(=O)C2=C(C)OCCS2)c(Cl)cc1C(=O)NCCN(C)C	-1.5%	-4.1%	4.2%	-82.9*	-21.7%	nt
CCCCN(Cc1ccccc1)S(=O)(=O)c1ccc2c(c1)CCN2C(=O)C1CCC1	5.9%	-27.9%	6.6%	nt	-21.0%	-2.3%
CCN(C(=N)N=C(N)N)c1ccccc1	-7.5%	?	-7.2%	0.6	18.4µM*	2.7%
CCc1cccc(C)c1NC(=O)C1CCN(c2nn3c(=O)cc(C)nc3s2)CC1	-11.3%	?	-19.1%	-20.2	14.7%	-0.3%
COc1cc(/C=C2\CCC(C)C3=C(c4cc(OC)c(OC)c(OC)c4)C(C#N)=C(N)OC32)cc(OC)c1OC (centres undefined)	-1.4%	2.59µM*	-4.7%	-15.8	3.66µM*	nt
CCOC(=O)C(CC)n1cnc2c(cnn2-c2ccc(Cl)cc2)c1=O (centres undefined)	-7.2%	?	-19.6%	15.2	18.4µM*	9.4%
CCOc1ccc(NC(=O)CN(C)C(=O)c2ccc(N3CCCCCC3)c([N+](=O)[O-])c2)cc1OCC	-11.7%	?	-4.0%	-1.2	23.1µM*	nt
Cc1c(CNCCc2ccc(Cl)cc2)c(C(=O)O)c(C)n1-c1ccccc1	-5.1%	-3.3%	-29.9%	-8.7	-1.4%	nt
CCOc1cc(/C=C2/C(=O)ON=C2C)ccc1OCc1ccccc1F	?	?	15.8µM*	-100.1*	?	nt
CCOC(=O)C(=CNc1cc(C)ccc1-n1cccc1)C(=O)OCC	-24.4%	18.4µM*	-34.5%	nt	16.4µM*	nt
